Here are results for 4 compounds from PubChem BioAssay.

The term viability denotes a read-out of living cells in per cent, often relative to untreated cells. As a reminder, the inhibition is the relative decrease from the control value, in per cent.

Records with an inconclusive call do not appear. Activity calls are given as the source filed them.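 The calls were made as follows, unless noted: active = viability at or under a set limit in both replicates, limit being median viability minus 3 SD (cut at about 48% in these data, passing the limit was not always enough); inconclusive = at or under the limit in just one replicate; inactive = at or above the limit in both replicates.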

Assay [1] in a line: Her2 expression decrease, cell viability multiplex – SKBR3 breast tumor cells, AlphaScreen, ATP viability, primary screen (AID 461;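 active = Her2 level under about 52% in both replicate screens, with viability over 70% of control, limit read from the data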;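 as to Her2 level: lower value means less Her2 protein in the cells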;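 as to viability: percent of carrier control wells set as 100% viability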). The following applies: SKBR3 Her2 protein level, 18-24 h, measured here: SKBR3 viability, ATP luminescence, at 10 µM.
The target of assay [2] is Receptor tyrosine-protein kinase erbB-2 (Homo sapiens) (UniProt P04626). The assay is described as above. The following applies: 18-24 h, at 10 µM, stronger effect = lower value.
Receptor tyrosine-protein kinase erbB-2 (Homo sapiens), sequence (P04626 whole entry, looked up): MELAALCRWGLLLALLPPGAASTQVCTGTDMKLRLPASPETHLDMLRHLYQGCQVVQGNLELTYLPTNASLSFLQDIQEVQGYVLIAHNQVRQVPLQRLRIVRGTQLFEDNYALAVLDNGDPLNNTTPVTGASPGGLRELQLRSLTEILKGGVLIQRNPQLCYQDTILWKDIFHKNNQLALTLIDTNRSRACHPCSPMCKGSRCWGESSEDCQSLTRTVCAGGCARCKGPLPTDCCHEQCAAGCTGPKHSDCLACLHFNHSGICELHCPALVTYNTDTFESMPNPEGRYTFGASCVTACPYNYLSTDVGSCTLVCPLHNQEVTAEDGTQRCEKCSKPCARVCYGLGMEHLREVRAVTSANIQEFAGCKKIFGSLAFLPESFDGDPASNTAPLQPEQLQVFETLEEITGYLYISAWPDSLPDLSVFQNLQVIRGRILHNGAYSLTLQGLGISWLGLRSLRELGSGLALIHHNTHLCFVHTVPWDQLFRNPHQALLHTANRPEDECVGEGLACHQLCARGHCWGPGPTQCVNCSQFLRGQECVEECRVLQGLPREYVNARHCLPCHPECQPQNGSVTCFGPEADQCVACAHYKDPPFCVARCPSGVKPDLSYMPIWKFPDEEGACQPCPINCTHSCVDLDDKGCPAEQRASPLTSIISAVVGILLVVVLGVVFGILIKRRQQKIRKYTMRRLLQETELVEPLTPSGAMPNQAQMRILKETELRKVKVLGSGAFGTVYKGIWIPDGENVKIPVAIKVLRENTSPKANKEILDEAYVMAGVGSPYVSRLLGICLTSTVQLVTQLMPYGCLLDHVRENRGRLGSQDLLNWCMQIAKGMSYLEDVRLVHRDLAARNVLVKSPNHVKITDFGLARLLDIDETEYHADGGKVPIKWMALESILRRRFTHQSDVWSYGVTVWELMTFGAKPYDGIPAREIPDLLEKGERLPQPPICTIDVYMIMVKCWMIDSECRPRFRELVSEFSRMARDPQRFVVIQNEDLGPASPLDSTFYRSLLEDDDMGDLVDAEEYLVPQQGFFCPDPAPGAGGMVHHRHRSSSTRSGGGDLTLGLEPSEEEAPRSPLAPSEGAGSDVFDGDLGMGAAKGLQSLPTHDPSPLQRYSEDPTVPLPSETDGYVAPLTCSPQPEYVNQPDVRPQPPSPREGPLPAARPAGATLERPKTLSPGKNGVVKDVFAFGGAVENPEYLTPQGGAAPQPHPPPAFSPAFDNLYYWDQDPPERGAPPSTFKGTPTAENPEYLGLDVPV
A short description of assay [3]: reduced viability of SK-BR-3 breast cancer cells – cell-based, 24 h, human, pilot screen (AID 572;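 active = viability at or below 10% of carrier control in both of two separate runs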;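 also: compound exposure lasted between 18 and 24 h rather than exactly 24 h; 100% = carrier-treated control wells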). The following applies: SK-BR-3 viability, CellTiter-Glo luminescence, at 10 µM, stronger effect = lower value. On the technique in general: ATP-based viability assays read luminescence as a measure of living cells.
The nature of assay [4]: HUVEC growth inhibition – cell-based, human, primary screen (AID 575;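 active = viability at or below 30% in both replicate assays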;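 also: 100% = median of untreated cell wells with 0.1% DMSO on each plate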). The following applies: HUVEC proliferation, CellTiter-Glo luminescence, 72 h; at 10 µM; stronger effect = lower value.
A short description of assay [5]: H69AR cell proliferation blockers – human, duplicate replicates, primary screen (AID 580).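 Also: 100% = mean luminescence of untreated wells and 0% = no signal.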 The following applies: H69AR lung tumor cells viability, ATP luminescence, 72 h; at 10 µM; stronger effect = lower value.
Assay [6] in a line: MRP1 drug-resistance reversers in H69AR cells – cell-based, doxorubicin co-treatment, pilot screen (AID 601;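 active = viability loss from added drug above about 55%, and viability with drug at most 40%, in both replicates, limit read from the data, passing the limit was not always enough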). The following applies: CellTiter-Glo, 72 h, at 10 µM; for differential viability (reversal): stronger effect = higher value.
Assay [7] in a line: yeast transport mutant growth inhibition pilot in 384-well plates, post-Golgi transport modulator project (AID 636; in the data active = inhibition above about 31%). The following applies: absorbance 615 nm, about 18 h, stronger effect = higher value.
The nature of assay [8]: growth suppression of yeast trafficking mutant, preliminary HTS, modulators of trafficking downstream of Golgi apparatus project, 1536-format plate, OD 615 nm (AID 637; in the data active = inhibition above about 30%). Conditions: yeast transport mutant growth, absorbance 615 nm, 18 h; stronger effect = higher value.
A short description of assay [9]: S. cerevisiae growth inhibition in permissive medium (OD615), pilot counter-assay for S. cerevisiae lifespan shortening project, permissive growth control (AID 705;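 active = growth inhibition above 25% in both replicates, a cutoff set 3 SD above the mean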). Conditions: OD615, 24 h, at 10 µM, stronger effect = higher value.
A short description of assay [10]: S. cerevisiae growth inhibition in restrictive medium, OD615, pilot screen, restrictive growth control, yeast lifespan reduction project (AID 706;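 active = growth inhibition above a set limit, 3 SD over mean compound inhibition, in both replicates, cut at about 43% in these data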;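 also: modified DeaD lifespan yeast strain shifted to restrictive glucose medium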). Conditions: OD615, 48 h, at 10 µM, stronger effect = higher value.
Assay [11] in a line: doxorubicin toxicity protection in MRP-1 cells – H69AR cells, CellTiter-Glo, duplicate, MRP-1 activator project, pilot screen (AID 807;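 active = viability increase at or above a cutoff of the median across tested compounds plus 3 SD, cut at about 8.5% in these data, passing the limit was not always enough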;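 also: compound pretreatment 18-22 h then 72 h combined with doxorubicin; 0% = doxorubicin alone and 100% = vehicle without doxorubicin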). Conditions: H69AR viability with doxorubicin, CellTiter-Glo luminescence; at 10 µM; stronger effect = higher value.
Assay [12] is described as follows: viability of HCT116 without oncogenic beta-catenin – human colon tumor cells, pilot screen (AID 823;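 active = cell viability at or below a set limit in both duplicate runs, the limit being the all-compound median minus 4 SD, cut at about 23% in these data, passing the limit was not always enough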;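 also: 0% = wells killed by 20 µM Hyamine and 100% = untreated DMSO cell wells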). Conditions: HCT116 beta-catenin knockout viability, CellTiter-Glo, 60 h; at 10 µM; stronger effect = lower value.
The nature of assay [13]: viability of PTEN-null HCT116 cells – cell-based, HCT116 clonal line, CellTiter-Glo, pilot screen (AID 824;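 active = viability at or below 27.92% in each of two runs, the all-compound median minus 4 SD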;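 also: 0% = 20 µM Hyamine control and 100% = vehicle cell control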). Conditions: HCT116 PTEN-deleted viability, 60 h, at 10 µM, stronger effect = lower value.
A short description of assay [14]: RAM pathway blockade in budding yeast – dse1pr::URA3 reporter, 5-FOA selection, pilot screen (AID 869;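 active = inhibition over a set limit, the all-compound mean plus 3 SD, in both replicate runs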;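 also: 0% = DMSO wells with no growth and 100% = 10 µM 1-NA-PP1 with full growth; RAM network block rescues cells from 5-FOA so hits raise OD615 growth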). Conditions: S. cerevisiae dse1pr::URA3 5-FOA growth, OD615, 2 d; at 10 µM; stronger effect = higher value; strain carries analog-sensitive mutant Cbk1 kinase.
Assay [15] can be described thus: RAM signaling pathway blockade in yeast – S. cerevisiae, Pdr1DBD-CYC8 efflux-inhibited sensitized strain, primary screen (AID 1298;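 active = RAM network inhibition above 8.4% in each of two replicates, 3 SD over the compound average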;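 also: 0% = DMSO untreated cells without growth and 100% = 10 µM 1-NA-PP1 full growth; higher means more yeast growth rescued from 5-FOA killing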). The following applies: S. cerevisiae cbk1-as DSE1-URA3 strain, 5-FOA growth OD615, 2 d; at 50 µM; stronger effect = higher value.
Where [16] appears, read: H69AR cells + 2 uM doxorubicin, measured here: viability with 2 uM doxorubicin, stronger effect = lower value.
Setting [17] is: H69AR cells, compound alone cytotoxicity.

For the compound `CC1CCCN(C(=O)C23CCC(C)(C(=O)C2)C3(C)C)C1` (stereo not drawn), the viability was 99% in [1]; 99% (inactive) in [3]; 103% (inactive) in [4]; 108% (inactive) in assay [5]; 92.6% in assay [6] (setting [16]); 108% in assay [6] (setting [17]). The viability was 97.7% (inactive) in assay [12] and 102% (inactive) in assay [13]. In addition, the Her2 level in [2] was 92% (inactive). Also, the differential viability (reversal) in [6] (H69AR cells + 2 uM doxorubicin) was 15.3% (inactive). The inhibition is -2.43% (inactive) in assay [7], -3.17% (inactive) in assay [8] and -0.565% (inactive) in assay [14]. The growth inhibition in [9] is -7.46% (inactive); in [10] it was -8.69% (inactive). Also, the viability increase in assay [11] is -2.08% (inactive). For the same compound, the RAM network inhibition in [15] is 4.55% (inactive).
As for `CCOC(=O)c1ccccc1NC(=O)c1ccc2c(=O)n3c(nc2c1)CCCCC3`, the viability was 87.5% in assay [1]; 87.5% (inactive) in assay [3]; 84.9% (inactive) in assay [4]; 84.4% (inactive) in [5]; 93.5% in assay [6] (setting [16]); 84.4% in assay [6] (setting [17]). Also, the viability in assay [12] is 82.5% (inactive); in assay [13], 81.2% (inactive). For the same compound, the Her2 level in [2] was 84.5% (inactive). Moreover, the differential viability (reversal) in assay [6] (H69AR cells + 2 uM doxorubicin) is -9.15% (inactive). Besides, the inhibition is -4.53% (inactive) in assay [7], 0.67% (inactive) in assay [8] and 1.7% (inactive) in assay [14]. Besides, the growth inhibition is -5.51% (inactive) in assay [9] and -0.78% (inactive) in assay [10]. Besides, the viability increase in assay [11] was -1.73% (inactive). Besides, in assay [15], the RAM network inhibition is 18.8% (active).
In the case of `CCOc1ccc(N2CC(C(=O)Nc3ccccc3OC)CC2=O)cc1` (stereo not drawn), the viability was 106% in assay [1]; 106% (inactive) in [3]; 110% (inactive) in [4]; 95.7% (inactive) in [5]; 86% in assay [6] (setting [16]); 95.7% in assay [6] (setting [17]). Besides, the viability in assay [12] and in assay [13] was 102% (inactive) each time. In addition, the Her2 level in [2] was 98% (inactive). In [6] (H69AR cells + 2 uM doxorubicin), the differential viability (reversal) was 9.71% (inactive). The inhibition in assay [7] was -3.87% (inactive); in assay [8], -3% (inactive); in assay [14], 1.8% (inactive). For the same compound, the growth inhibition in [9] is -7.43% (inactive); in assay [10], -1.77% (inactive). For the same compound, the viability increase in assay [11] is -1.73% (inactive). In addition, the RAM network inhibition in assay [15] is 0.63% (inactive).
For the compound `Oc1ccccc1-c1nnc(COc2ccc(Cl)cc2Cl)o1`, the viability in assay [1] was 96%; in assay [3], 96% (inactive); in assay [4], 101% (inactive); in [5], 63.3% (inactive); in assay [6] (setting [16]), 76.1%; in assay [6] (setting [17]) it was 63.3%. Further, the figures for the viability in assay [12] and in assay [13] were 92.3% (inactive) and 86.6% (inactive), respectively. In assay [2], the Her2 level was 97.5% (inactive). In assay [6] (H69AR cells + 2 uM doxorubicin), the differential viability (reversal) was -12.9% (inactive). The inhibition is -8.8% (inactive) in assay [7], 0.5% (inactive) in [8] and 1.82% (inactive) in assay [14]. Further, the growth inhibition in [9] is -10.2% (inactive); in assay [10], -11.7% (inactive). Besides, the viability increase in [11] is -1.77% (inactive). Also, the RAM network inhibition in [15] is 7.07% (inactive).
